PubChem BioAssay AID1117319 (Southern Research Institute, 2015)
Screen size: about 260,000 compounds; about 1,500 (0.58%) were called active. About 5% were inconclusive and are not listed.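 The calls were made as follows: active = inhibition above a set limit at one or more doses, reproduced on every date tested; inconclusive = results disagree between test dates, or hit never tested in dose response; inactive = the rest.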 A selection follows. Entries with a potency or affinity are not part of this list.

Target: Virion infectivity factor (Human immunodeficiency virus type 1 group M subtype B (isolate BH10)) + Virion infectivity factor (Human immunodeficiency virus type 1 group M subtype B (isolate BRU/LAI)) + Virion infectivity factor (Human immunodeficiency virus type 1 group M subtype B (isolate PCV12)) + Virion infectivity factor (Human immunodeficiency virus type 1 group M subtype B (isolate HXB2)) + DNA dC->dU-editing enzyme APOBEC-3G (Homo sapiens) (UniProt P69720+P69721+P69722+P69723+Q9HC16)
Test: inhibitors of Vif binding to APOBEC3G peptide, primary screen, biochemical, TR-FRET, GST-Vif 1-94, biotin-A3G peptide, dose response retest (AID 1117319);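 also: Vif residues 1-94 fused to GST binding biotinylated APOBEC3G peptide 110-148; 0% = full assay without inhibitor and 100% = GST in place of GST-Vif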
Settings: hits give high values

inhibition, inactive:
CCCCn1c(O)c(C(CC)=Nc2ccc3c(c2)CCC3)c(=O)[nH]c1=O 7.31%
C=CCn1c(O)c(C(CC)=NCCN2CCOCC2)c(=O)[nH]c1=O 65.5%
COc1ccccc1NC(=O)Cn1cnc2sc(C(=O)Nc3ccc(OC)c(OC)c3)c(C)c2c1=O 0.19%
COc1ccc(S(=O)(=O)N2CCCCCC2)cc1C(=O)N(C)Cc1ccc(F)cc1 4.27%
CCN(CC)S(=O)(=O)c1cccc2cc(C(=O)O)c(O)cc12 -3.16%
C=CCNS(=O)(=O)c1cccc2cc(C(=O)O)c(O)cc12 -0.91%
Cc1ccc(N2C(=O)N(c3ccc(C)cc3)C3CS(=O)(=O)CC32)cc1 (stereo unspecified) -8.71%
C=CCn1c(COc2ccc(F)cc2)nnc1SCC(=O)N1CC(=O)Nc2ccccc21 3.87%
CCOC(=O)c1c(C=O)c(C)n(Cc2ccccc2)c1C 4.84%
CCOC(=O)c1cc(C)n(Cc2ccccc2)c1C 24.3%
FC(F)(F)c1cc(-c2ccco2)nc(NCc2ccc(Cl)cc2)n1 3.96%
Fc1ccc(CNc2nc(-c3ccco3)cc(C(F)(F)F)n2)cc1 9.71%
FC(F)(F)c1cc(-c2ccco2)nc(NCc2ccccc2)n1 15.6%
FC(F)(F)c1cc(-c2ccccc2)nc(NCc2cccnc2)n1 -5.26%
COc1ccc(/C=N/NC(=O)c2cccc([N+](=O)[O-])c2)cc1OS(=O)(=O)c1ccccc1 2.68%
COc1ccc(NC(c2ccccc2)c2ccncc2)cc1 (stereo unspecified) 7.39%
CCC(C)(C)NC(=O)C(c1ccc(C)cc1)N(CCN1CCOCC1)C(=O)CNC(=O)c1cccs1 (stereo unspecified) 2.09%
Cc1c(NC(=O)Cc2noc3ccccc23)cccc1[N+](=O)[O-] -3.42%
CCN(CCCNC(=O)CN(C)S(=O)(=O)c1cccc2nsnc12)c1ccccc1 20.3%
CC(=O)c1ccc(-c2cccs2)s1 2.24%
Cc1ccsc1/C=N/n1cnnc1 -12.8%
CCCCC(=O)N/N=C/c1sccc1C -0.53%
O=Cc1ccc(-c2cccs2)s1 -3.47%
CCOC(=O)c1[nH]c(C)c(C(=O)N(CC)CC)c1C 4.43%
CC(=O)NS(=O)(=O)c1ccc(NC(=O)c2ccc(-n3nc(C)cc3C)cc2)cc1 0.12%
CCOC(=O)C1CCN(C(=O)COC(=O)c2cc(-c3cccs3)nn2-c2ccccc2)CC1 -3.24%
O=C(O)CCN1/C(=C/C=Nc2ccccc2)Oc2ccccc21 20.6%
O=S1(=O)CC(O)C(NCc2ccco2)C1 (stereo unspecified) 11.1%
COc1ccc(NC2CS(=O)(=O)CC2NCc2ccccc2)cc1 (stereo unspecified) -0.42%
COc1ccc(C2c3c(oc4ccccc4c3=O)C(=O)N2c2ccccn2)cc1OC (stereo unspecified) -8.31%
COC1OC(COC(=O)c2ccccc2)C(OC(=O)c2ccccc2)C1OC(=O)c1ccccc1 (stereo unspecified) 3.23%
COC(=O)c1cc(O)c(O)c(O)c1 16.7%
O=C1c2ccccc2C(=O)N1CCc1csc(-c2ccccc2)n1 0.09%
O=C(O)CC(Cn1[nH]nnc1=S)c1ccccc1 (stereo unspecified) -2.23%
O=C(O)CC(c1ccccc1)c1ccccc1 0.95%
Cc1cccc(N=CC=C2OC(C)(C)C(C)(C)O2)c1 -6.65%
Cc1ccc(NC(=O)CNC(=O)c2ccc(C(C)(C)C)cc2)cc1S(=O)(=O)N1CCOCC1 0.79%
CCO[C@H]1OC(C(=O)N2CCN(Cc3ccc4c(c3)OCO4)CC2)=C[C@@H](c2cn(C(C)=O)c3ccccc23)[C@@H]1CCCO -9.76%
O=C(CN1C(=O)NC2(CCCCC2)C1=O)NCc1ccc2c(c1)OCO2 -8.65%
O=C(CN1C(=O)NC2(CCCCCC2)C1=O)NCc1cccs1 -5.46%
CC1CCC2(CC1)NC(=O)N(CC(=O)NCc1ccc3c(c1)OCO3)C2=O (stereo unspecified) -3.28%
CC1CCC2(CC1)NC(=O)N(CC(=O)NCc1cccs1)C2=O (stereo unspecified) -3.91%
O=C(c1nc2ccccn2c1CNCCCn1cccn1)N1CCCC1 23.8%
C/C(=N\NC(=O)Cn1ccc(C(F)(F)F)n1)c1ccc2c(c1)OCO2 -1.38%
CCN(CC)CCOC(=O)c1ccc(NC(=O)c2cccc(C)c2[N+](=O)[O-])cc1 2.15%
COc1ccc(CNC(=O)C(c2ccncc2)N(C(=O)Cc2cccs2)c2cccnc2)cc1 (stereo unspecified) 2.85%
COc1ccc(NC(=O)C[C@H]2C(=O)N(Cc3cccnc3)C[C@@H]2Cc2ccccc2)cc1 -1.58%
O=C(NCCc1ccccc1)c1ncn[nH]1 28.1%
CCCNC(=O)Cc1ncn[nH]1 -3.15%
O=C(CCN1C(=O)c2ccccc2C1=O)CN1CCOCC1 -9.57%
O=C(NC1CCCC1)C(c1ccc(Cl)cc1)N1CCc2ccccc21 (stereo unspecified) 2.15%
CCc1ccc(CN(Cc2cccnc2)C(=O)/C=C/c2ccc(OC)cc2)cc1 -6.21%
CC(C)(C)c1ccc(C(=O)N2CCN(c3ncccn3)CC2)cc1 -3.51%
CCN1C(=O)/C(=C/N2CCc3ccccc32)SC1=S 2.5%
c1ccc2c(c1)CCN2CCN1CCc2ccccc21 -3.68%
O=C(C#Cc1ccccc1)c1ccccc1 -8.84%
COc1ccc(Cl)cc1N(CC(=O)Nc1cccc(SC)c1)S(C)(=O)=O 4.16%
CCN1C(=O)/C(=C/N(C)c2ccccc2)OC1=S 0.98%
CC(C)(C)c1ccc(OCCC(=O)Nc2cccc(S(=O)(=O)NC3=NCCCCC3)c2)cc1 -0.89%
O=C(NCc1ccco1)c1csc(Nc2ccccc2Cl)n1 -7.13%
COc1ccc(Nc2nc(C(=O)NCc3ccco3)cs2)cc1 -1.71%
